The values that follow come from PubChem BioAssay.

Experiment [1] in a line: antimalarial activity against Dd2 strain (AID 2302;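 active = growth inhibition above 50% at the single 2 µM test dose, taken to imply half-maximal potency below 2 µM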;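 note: 0% = DMSO untreated growth and 100% = chloroquine plus artemisinin killed control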). The following applies: P. falciparum Dd2 in RBCs, LDH growth readout, 72 h; at 2 µM; hits give high values.
A short description of experiment [2]: human hepatoma cell viability loss – ATP luminescence, cytotoxicity control for P. falciparum antimalarial project, primary screen (AID 2303;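 active = inhibition above 50%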;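 note: 0% = DMSO wells and 100% = digitonin-killed cells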). Particulars: HepG2 viability, 24-48 h, at 10 µM, hits give high values.
Experiment [3] deals with L-lactate dehydrogenase (Plasmodium falciparum (isolate CDC / Honduras)) (UniProt Q27743). The experiment is described as follows: PfLDH activity inhibition – cell lysate, 3D7 strain, counter-screen for P. falciparum growth inhibition project (AID 2304).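 Note: 0% = vehicle and 100% = reference inhibitor.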 Particulars: P. falciparum 3D7 crude extract, LDH APAD/NBT absorbance; at 2 µM; hits give high values. For orientation: A counterscreen serves to expose hits that act by an unwanted route or on another target.

The nature of experiment [4]: inhibition of 3D7 malaria parasite growth – strain 3D7 (AID 2306).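 Note: 0% = DMSO wells and 100% = chloroquine plus artemisinin control wells.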 The following applies: P. falciparum 3D7 erythrocytic growth, LDH absorbance, 72 h; at 2 µM; hits give high values.
Experiment [5] addresses Calcium-dependent protein kinase 1 (Plasmodium falciparum (isolate 3D7)) (UniProt P62344). The experiment is described as follows: PfCDPK1 kinase inhibitors, biochemical, TCAMS library (AID 1159585; cut-off not given, nearly all actives have IC50 up to about 0.98 µM;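 note: inhibitors leave more ATP so luminescence rises with inhibition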). Particulars: recombinant PfCDPK1, Kinase-Glo ATP depletion luminescence. (In Kinase-Glo more light means more ATP remaining.)
The target of experiment [6] is Plasmodium falciparum protein kinase 6 (PK6, PF3D7_1337100) (UniProt Q8IDW1). The experiment is described as follows: PfPK6 kinase inhibitors, biochemical, TCAMS library (AID 1159586). Particulars: recombinant PfPK6, Kinase-Glo ATP depletion luminescence.
Experiment [7] has as its target Protein kinase 7 (PK7), Plasmodium falciparum 3D7 (PF3D7_0213400) (UniProt Q7YTF7). Nature of the experiment: inhibition of Plasmodium PK7 catalytic activity – biochemical, TCAMS antimalarial set, Kinase-Glo luminescence (AID 1159587). The following applies: recombinant PfPK7, Kinase-Glo ATP depletion luminescence.
Experiment [8] concerns the target Calcium-dependent protein kinase 4 (Plasmodium falciparum (isolate 3D7)) (UniProt Q8IBS5). The experiment is described as follows: PfCDPK4 kinase inhibitors, biochemical, TCAMS library (AID 1159588; cut-off not given, nearly all actives have IC50 up to about 0.91 µM). The following applies: recombinant PfCDPK4, Kinase-Glo ATP depletion luminescence.

Values without a mark were called inactive. For some of these results: Potency and affinity values are given separately. Calls of active or inactive are those of the source. Unless noted, the rule behind the calls is not given here.

Protein kinase 7 (PK7), Plasmodium falciparum 3D7 (PF3D7_0213400), sequence (Q7YTF7 1-343): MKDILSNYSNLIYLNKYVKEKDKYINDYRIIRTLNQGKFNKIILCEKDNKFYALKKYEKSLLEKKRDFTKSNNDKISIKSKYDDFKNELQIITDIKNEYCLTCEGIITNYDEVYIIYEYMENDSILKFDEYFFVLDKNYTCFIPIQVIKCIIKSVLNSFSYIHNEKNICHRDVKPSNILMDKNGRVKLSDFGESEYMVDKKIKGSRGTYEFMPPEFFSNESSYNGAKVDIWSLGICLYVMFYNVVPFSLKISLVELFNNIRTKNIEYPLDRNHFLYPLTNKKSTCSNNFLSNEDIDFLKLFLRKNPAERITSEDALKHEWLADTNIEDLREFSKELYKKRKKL
Calcium-dependent protein kinase 1 (Plasmodium falciparum (isolate 3D7)), sequence (P62344 whole entry, looked up): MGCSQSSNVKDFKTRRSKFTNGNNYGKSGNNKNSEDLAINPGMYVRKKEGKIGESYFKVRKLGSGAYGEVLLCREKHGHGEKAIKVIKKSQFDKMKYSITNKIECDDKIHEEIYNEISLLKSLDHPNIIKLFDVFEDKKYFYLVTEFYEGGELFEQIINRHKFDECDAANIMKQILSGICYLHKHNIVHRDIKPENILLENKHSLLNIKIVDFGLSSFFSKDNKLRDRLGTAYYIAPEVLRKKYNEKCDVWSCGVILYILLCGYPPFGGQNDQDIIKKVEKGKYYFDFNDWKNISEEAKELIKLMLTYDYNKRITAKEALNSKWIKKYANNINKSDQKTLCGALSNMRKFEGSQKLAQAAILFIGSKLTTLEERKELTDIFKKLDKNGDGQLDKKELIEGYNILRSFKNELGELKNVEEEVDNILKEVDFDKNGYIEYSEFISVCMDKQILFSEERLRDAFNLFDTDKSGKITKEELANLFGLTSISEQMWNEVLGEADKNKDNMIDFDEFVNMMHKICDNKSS
L-lactate dehydrogenase (Plasmodium falciparum (isolate CDC / Honduras)), sequence (Q27743 whole entry, looked up): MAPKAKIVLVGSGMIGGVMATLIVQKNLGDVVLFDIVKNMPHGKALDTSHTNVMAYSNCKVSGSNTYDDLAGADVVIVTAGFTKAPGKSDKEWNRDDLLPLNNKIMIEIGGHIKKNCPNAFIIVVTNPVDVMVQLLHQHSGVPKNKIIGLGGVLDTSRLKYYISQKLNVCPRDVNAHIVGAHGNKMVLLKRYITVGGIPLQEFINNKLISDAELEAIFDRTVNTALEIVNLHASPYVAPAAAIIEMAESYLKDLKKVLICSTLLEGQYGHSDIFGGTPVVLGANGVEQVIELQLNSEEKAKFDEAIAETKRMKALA
Plasmodium falciparum protein kinase 6 (PK6, PF3D7_1337100), sequence (Q8IDW1 1-305): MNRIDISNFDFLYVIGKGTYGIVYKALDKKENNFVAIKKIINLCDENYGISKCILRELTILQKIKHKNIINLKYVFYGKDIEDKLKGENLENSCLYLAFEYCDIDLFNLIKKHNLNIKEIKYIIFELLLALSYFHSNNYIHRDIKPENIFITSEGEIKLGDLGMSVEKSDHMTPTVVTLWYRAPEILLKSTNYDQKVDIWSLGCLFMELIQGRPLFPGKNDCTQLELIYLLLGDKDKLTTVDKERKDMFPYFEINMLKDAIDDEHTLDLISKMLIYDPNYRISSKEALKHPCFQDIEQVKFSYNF
Calcium-dependent protein kinase 4 (Plasmodium falciparum (isolate 3D7)), sequence (Q8IBS5 whole entry, looked up): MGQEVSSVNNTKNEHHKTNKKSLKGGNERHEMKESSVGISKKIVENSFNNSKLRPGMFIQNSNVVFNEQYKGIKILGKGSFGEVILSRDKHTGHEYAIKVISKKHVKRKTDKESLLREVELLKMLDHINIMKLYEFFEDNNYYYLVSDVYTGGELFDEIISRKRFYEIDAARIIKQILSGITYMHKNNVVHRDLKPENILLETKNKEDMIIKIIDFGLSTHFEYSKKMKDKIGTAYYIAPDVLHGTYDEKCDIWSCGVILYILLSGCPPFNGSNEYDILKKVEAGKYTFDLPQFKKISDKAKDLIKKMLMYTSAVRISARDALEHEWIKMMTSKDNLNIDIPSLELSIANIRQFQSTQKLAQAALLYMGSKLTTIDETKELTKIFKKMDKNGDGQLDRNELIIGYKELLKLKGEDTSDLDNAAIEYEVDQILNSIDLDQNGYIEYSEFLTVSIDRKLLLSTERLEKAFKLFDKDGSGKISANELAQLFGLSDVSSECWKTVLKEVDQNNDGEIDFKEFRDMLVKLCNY

The inhibition is the relative decrease from the control value, in per cent. As to `Cc1cc2nc(-c3ccc(C(=O)NCc4ccc(Cl)c(Cl)c4)cc3)[nH]c2cc1C`, the growth inhibition in experiment [1] was 83% (active); in experiment [4], 96% (active). For the same molecule, the inhibition is 6% in experiment [2] and 1% in experiment [3]. In addition, the result in experiment [5], in experiment [6], in experiment [7] and in experiment [8] was inactive.

In the case of `Nc1cccc(CNCc2ccc(-c3ccc(-c4nc5ccc(C(F)(F)F)cc5[nH]4)s3)cc2)c1`, the growth inhibition in experiment [1] is 98% (active); in experiment [4] it was 102% (active). Moreover, the inhibition was 28% in experiment [2] and -2% in experiment [3]. The result in experiment [5], in experiment [6], in experiment [7] and in experiment [8] was inactive.

For `COc1ccc2nccc([C@@H](O)CN3CCC(NC(=O)COc4nc(SCc5ccc(F)cc5)nc5c4CCC5)CC3)c2c1`, the figures for the growth inhibition in experiment [1] and in experiment [4] were 78% (active) and 96% (active), respectively. Also, the inhibition in experiment [2] is 29%; in experiment [3], -2%. In addition, the outcome in experiment [5], in experiment [6], in experiment [7] and in experiment [8] was inactive.

For the molecule `Nc1ccc(-c2nc3ccc(Cc4ccc5nc(-c6ccc(N)cc6)[nH]c5c4)cc3[nH]2)cc1`, the figures for the growth inhibition in experiment [1] and in experiment [4] were 96% (active) and 100% (active), respectively. Besides, the values for the inhibition in experiment [2] and in experiment [3] were 47% and 2%, respectively. Moreover, the result in experiment [5], in experiment [6], in experiment [7] and in experiment [8] was inactive.

`COc1ccc(CCN2CCC(Nc3nc4ccccc4n3CCc3ccc(OC)cc3)CC2)cc1`: the values for the growth inhibition in experiment [1] and in experiment [4] were 88% (active) and 101% (active), respectively. Further, the inhibition in experiment [2] was 34%; in experiment [3], -1%. The outcome in experiment [5], in experiment [6], in experiment [7] and in experiment [8] was inactive.

Consider `Cc1ccc(-n2nc3ccc(NC(=O)c4ccc([N+](=O)[O-])o4)cc3n2)cc1C`, for which the growth inhibition in experiment [1] is 95% (active); in experiment [4], 94% (active). The inhibition in experiment [2] was 20%; in experiment [3] it was -3%. The result in experiment [5], in experiment [6], in experiment [7] and in experiment [8] was inactive.

Take `c1ccc2[nH]c(-c3ccc(-c4ccc(CNCCc5ccncc5)cc4)s3)nc2c1`: the growth inhibition in experiment [1] is 98% (active); in experiment [4] it was 101% (active). Moreover, the results for the inhibition in experiment [2] and in experiment [3] were 28% and -6%, respectively. The result in experiment [5], in experiment [6], in experiment [7] and in experiment [8] was inactive.

`Cc1cc2ccccc2n1CC(=O)N1CC(C(=O)N2CCCCC2)Oc2ccccc21` (stereo not given): the growth inhibition in experiment [1] is 77% (active); in experiment [4], 99% (active). Further, the figures for the inhibition in experiment [2] and in experiment [3] were -1% and 2%, respectively. Besides, the outcome in experiment [5], in experiment [6], in experiment [7] and in experiment [8] was inactive.

Take `O=C(Nc1ccc(Cl)cc1)Nc1ccc2nonc2c1`: the growth inhibition in experiment [1] is 77% (active); in experiment [4], 94% (active). Also, the figures for the inhibition in experiment [2] and in experiment [3] were -25% and -4%, respectively. The result in experiment [5], in experiment [6], in experiment [7] and in experiment [8] was inactive.

For `Clc1ccc(CNCC2CCN(CC3CCCCC3)CC2)cc1Cl`, the growth inhibition was 6% in experiment [1] and 92% (active) in experiment [4]. For the same molecule, the results for the inhibition in experiment [2] and in experiment [3] were 18% and 4%, respectively. The outcome in experiment [5], in experiment [6], in experiment [7] and in experiment [8] was inactive.

For the molecule `CCCCOc1ccc(/C=C/c2ccc(-c3c(C)[nH]c(C)c(Cl)c3=O)s2)cc1`, the growth inhibition in experiment [1] is 96% (active); in experiment [4], 97% (active). The inhibition in experiment [2] is -4%; in experiment [3], -2%. Moreover, the result in experiment [5], in experiment [6], in experiment [7] and in experiment [8] was inactive.

Consider `CCc1cn2c3c(cc(C(=O)N[C@@H](Cc4ccccc4)[C@H](O)CNC4CCCC4)cc13)N(C)S(=O)(=O)CC2`, for which the results for the growth inhibition in experiment [1] and in experiment [4] were 99% (active) and 100% (active), respectively. Besides, the inhibition in experiment [2] was 6%; in experiment [3] it was -8%. Further, the result in experiment [5], in experiment [6], in experiment [7] and in experiment [8] was inactive.

As for `CN(C)Cc1cc(Nc2ccnc3cc(Cl)ccc23)ccc1O`, the growth inhibition in experiment [1] and in experiment [4] was 100% (active) in each case. The inhibition in experiment [2] was 36%; in experiment [3] it was -3%. In addition, the outcome in experiment [5], in experiment [6], in experiment [7] and in experiment [8] was inactive.

As to `Cc1ccc(C2=NNC3(S2)C(=O)N(C)c2ccccc23)cc1` (stereo not given), the figures for the growth inhibition in experiment [1] and in experiment [4] were 12% and 82% (active), respectively. Further, the inhibition is 36% in experiment [2] and 5% in experiment [3]. In addition, the outcome in experiment [5], in experiment [6], in experiment [7] and in experiment [8] was inactive.

With `CCNc1cc(C(=O)N[C@@H](Cc2ccccc2)[C@H](O)CNC23CCC(CC2)CC3)cc(N2CCCCS2(=O)=O)c1`, the growth inhibition in experiment [1] was 98% (active); in experiment [4], 99% (active). In addition, the inhibition was 10% in experiment [2] and 4% in experiment [3]. Further, the outcome in experiment [5], in experiment [6], in experiment [7] and in experiment [8] was inactive.

As to `CCCCc1ccccc1NS(=O)(=O)c1ccc(OC)c(N2CCNCC2)c1`, the results for the growth inhibition in experiment [1] and in experiment [4] were 2% and 91% (active), respectively. The values for the inhibition in experiment [2] and in experiment [3] were 6% and 0%, respectively. For the same molecule, the outcome in experiment [5], in experiment [6], in experiment [7] and in experiment [8] was inactive.

Turning to `Cc1ccc(C)c(CC(=O)N2CCC(n3c(C)nc4ccc(F)cc43)CC2)c1`, the results for the growth inhibition in experiment [1] and in experiment [4] were 99% (active) and 100% (active), respectively. Moreover, the inhibition in experiment [2] was -2%; in experiment [3] it was 1%. In addition, the result in experiment [5], in experiment [6], in experiment [7] and in experiment [8] was inactive.

Take `O=C(NCCCCCN1CCC(c2c[nH]c3ccccc23)CC1)Nc1ccc(Cl)cc1Cl`: the figures for the growth inhibition in experiment [1] and in experiment [4] were 15% and 99% (active), respectively. The inhibition in experiment [2] is 71% (active); in experiment [3] it was -2%. Besides, the result in experiment [5], in experiment [6], in experiment [7] and in experiment [8] was inactive.

As for `Cc1ccc2ccccc2c1CCCON1C(N)=NC(N)=NC1(C)C`, the growth inhibition in experiment [1] is 97% (active); in experiment [4] it was 95% (active). Also, the inhibition in experiment [2] is 65% (active); in experiment [3] it was 5%. Also, the outcome in experiment [5], in experiment [6], in experiment [7] and in experiment [8] was inactive.

Take `CCCC(=O)Nc1ccc(OCCCN(Cc2ccccc2C(F)(F)F)c2ccc(C#N)c(C(F)(F)F)c2)cc1`: the growth inhibition in experiment [1] was 79% (active); in experiment [4], 89% (active). For the same molecule, the results for the inhibition in experiment [2] and in experiment [3] were -5% and 2%, respectively. In addition, the outcome in experiment [5], in experiment [6], in experiment [7] and in experiment [8] was inactive.
